Screening data: PubChem BioAssay, National Center for Advancing Translational Sciences (NCATS)
IL-1B inflam inh: qHTS for Inhibitors of Inflammasome Signaling: IL-1-beta AlphaLISA Primary Screen | THP-1 LPS/ATP IL-1B secretion, AlphaLISA, 16 h; active compounds read low | activity change, % at 57.5 µM | 360,000 compounds, 4.7% hits | AID 743279, 2014; in the data active means activity change below about -50%; inconclusive means mostly about -30% to -49%
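THP-1 cells pretreated 1 hr with compounds (up to 57.5 uM final), then stimulated with LPS (250 ng/mL final) plus ATP (1.25 mM final); secreted IL-1B measured by AlphaLISA after 16 hr, decreased signal indicating inhibition.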
ELG1 DNA repair: qHTS screen for small molecules that inhibit ELG1-dependent DNA repair in human embryonic kidney (HEK293T) cells expressing luciferase-tagged ELG1. Potency, µM (series often up to 46.1 µM), usual class: inhibitors. HEK293T ELG1-luciferase reporter, luminescence, 16 h; DNA damage induced by 5-fluorouridine. AID 504467, 2011. 330,000 compounds, 2.3% hits; further: nearly all actives have a fitted effect of over 55% in size
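5-Fluorouridine DNA damage + compound/DMSO, 2,000 cells/well, 16 h, 37 °C/5% CO2. ONE-Glo, 30 min RT, luminescence. Readout = decrease in reporter signal.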
DT40 TDP1 no CPT: qHTS for Inhibitors of human tyrosyl-DNA phosphodiesterase 1 (TDP1): qHTS in cells in absence of CPT; DT40 Tdp1-/- hTDP1 cells, no CPT, ATP luminescence, 48 h; Potency, µM (doses to about 46.2 µM), most hits filed as inhibitors; 420,000 compounds, 15% hits; AID 686978, 2013; further: nearly all actives have a fitted effect of over 55% in size
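Stably hTDP1-transfected Tdp1-null chicken DT40 cells were treated with library compounds minus camptothecin and grown for at least 48 hr at 37 °C, after which cellular ATP was quantified by luminescence.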
TDP1 cell CPT: qHTS for Inhibitors of human tyrosyl-DNA phosphodiesterase 1 (TDP1): qHTS in cells in presence of CPT. chicken DT40 Tdp1-/-;hTDP1 cells + 20 nM CPT, ATP luminescence, 48 h. 420,000 compounds, 12% hits. Potency, µM (titrated, usually from 46.2 µM), hits mostly inhibitors; further: nearly all actives have a fitted effect of over 55% in size
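Chicken DT40 Tdp1-/- cells complemented with human TDP1, 400 cells/well, exposed to compounds plus 20 nM camptothecin for at least 48 h at 37 C; viability read as ATP content by CellTiter-Glo luminescence.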
HT1080 IDH1KD tx: qHTS for induction of synthetic lethality in tumor cells producing 2HG: qHTS for the HT-1080-IDH1KD cell line; 360,000 compounds, 2% hits; HT-1080 IDH1 knockdown viability, ATP luminescence, 48 h; Potency, µM (series often up to 46.1 µM), usual class: cytotoxic
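In this qHTS, HT-1080 cells depleted of IDH1 are exposed for 48 h at 37 °C to compound titrations. Toxicity is scored from CellTiter-Glo luminescence, with DMSO as full viability and medium alone as none.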
HT1080-NT tox: qHTS for induction of synthetic lethality in tumor cells producing 2HG: qHTS for the HT-1080-NT fibrosarcoma cell line; 360,000 compounds, 1.6% hits; Potency, µM (highest dose often 46.1 µM), actives largely listed as cytotoxic; HT-1080-NT fibrosarcoma viability, CellTiter-Glo ATP luminescence, 48 h;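 further: NT is the 2HG producing partner of a matched IDH1 knockdown line; nearly all actives have a fitted effect of over 55% in size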
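Fibrosarcoma NT cells, 750 per well in 5% FBS RPMI, were exposed to compound for 48 hours. Viability: CellTiter-Glo luminescence.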
Hits are given with their value; 0 = inactive; ? = inconclusive; - = not tested or not shown; [ ] = another dose, or the depositor's remark. A selection: hits, their analogues and other compounds. The true share with any hit is near 19%. Unless noted, the call rests on the fitted dose curve; in most records, active means well fitted curve in the direction sought with a large enough effect; inconclusive means small, poorly fitted or top-dose-only effect, or another doubt; inactive means no such curve, though single readings can be large; an effect the other way counts as inactive or inconclusive.

SMILES	IL-1B inflam inh	ELG1 DNA repair	DT40 TDP1 no CPT	TDP1 cell CPT	HT1080 IDH1KD tx	HT1080-NT tox
CC(=O)N1CCSc2ccc(S(=O)(=O)NCCc3ccc(Cl)cc3)cc21	0	?	?	16µM	?	0
COC(=O)C[C@@H]1C=C[C@H](NS(=O)(=O)c2cccc(F)c2)[C@@H](CO)O1	0	-	0	0	0	?
Cc1onc(-c2ccccc2)c1C(=O)Nc1nnc(COc2ccc(Cl)cc2)s1	0	0	8.2µM	5.8µM	?	?
CCOc1ccc(/C=N/NC(=O)COc2ccccc2-c2ccccc2)cc1	0	0	?	18µM	?	?
S=C(NCCc1ccccc1)N/N=C/c1cccc(Cl)c1Cl	0	0	0	0	0	0
CCn1c2ccccc2c2cc(NC(=O)COc3ccccc3)ccc21	0	0	23µM	18µM	0	0
O=C1CCCN2N=C(SCC(=O)Nc3cccc(Cl)c3)SC2=N1	0	?	21µM	16µM	0	?
COc1ccc(NC(=S)NC(NC(=O)c2ccccc2Cl)C(Cl)(Cl)Cl)c([N+](=O)[O-])c1 (centres undefined)	-87	?	?	?	0[9.24 µM]	?
CC1(c2ccc(Cl)cc2Cl)NC(=O)N(CC(=O)Nc2ccc3[nH]c(=O)[nH]c3c2)C1=O (centres undefined)	0	?	0	0	0	0
COc1ccc2ccc(OC)c(/C=N/NC(=O)c3cc4ccccc4o3)c2c1	0	-	18µM	?	?	?
Cc1cccn2c(CN[C@H]3CCCCNC3=O)c(C(=O)N3CCOCC3)nc12	0	0	0	0	0	0
O=C(O)CCC(=O)N1CCc2cc(S(=O)(=O)NCc3ccc(F)cc3)ccc21	-	-	0	0	-	-
CCOC(=O)C1(Cc2ccccc2C)CCCN(S(=O)(=O)CC)C1 (centres undefined)	0	0	23µM	?	0	0
Cc1ccc(C)c(COC(=O)c2cc([N+](=O)[O-])ccc2N2CCOCC2)c1	0	?	?	?	?	?
CCOC(=O)Cc1c(-c2cccc(Cl)c2)nc2c3ccccc3ccn12	0	-	21µM	?	?	?
Cc1c(C(=O)N(C)C2CCCCC2)sc2ncnc(N3CCN(c4ccccc4)CC3)c12	0	0	15µM	13µM	?	?
Cc1ccc(Nc2nc(N)nc(CSc3nc(C)cc(C)n3)n2)cc1	0	-	0	0	0	0
O=C(Cc1c(F)cccc1Cl)NNC(=O)c1ccncc1	0	0	0	0	0	0
CCCCn1c(NCc2ccc(OC)cc2O)nc2ccccc21	0	-	10µM	15µM	0	0
Cn1c(=O)c2c(ncn2CC(=O)OCC(=O)Nc2cccc(C#N)c2)n(C)c1=O	0	-	0	0	0	0
CC(=O)c1ccc2c(c1)N(Cc1ccccc1)C(=O)C(C)S2 (centres undefined)	0	-	?	0	0	?
CN(CC(=O)Nc1ccccc1Cl)C(=O)COC(=O)CCN1C(=O)C2CC=CCC2C1=O (centres undefined)	0	0	0	0	0	0
CN=C1c2c(-c3ccccc3)c3cc(OC)ccc3n2CCN1C	?	0	18µM	23µM	?	0
CC(=O)c1cccc(NS(=O)(=O)c2cc(OCC(N)=O)c(C)cc2Cl)c1	0	0	0	0	0	0
COc1cccc(-c2cnc3c(NC(C)=O)cc(-c4ccc(C(=O)N5CCOCC5)cc4)cn23)c1	?	-	18.4µM	20.6µM	20.6µM	?
SMILES	IL-1B inflam inh	ELG1 DNA repair	DT40 TDP1 no CPT	TDP1 cell CPT	HT1080 IDH1KD tx	HT1080-NT tox
O=S(=O)(c1ccccc1)c1nnn2c1nc(N1CCN(c3ccccc3)CC1)c1cc(Cl)ccc12	-	-	0	0	-	-
CCOc1ccc2nc(NC(=O)c3cc(=O)c4ccc(C)cc4o3)sc2c1	-	-	0	0	-	-
CCN(C(=O)Cn1cnc2onc(-c3ccc(F)cc3)c2c1=O)c1ccc(OC)cc1	-	-	12µM	18µM	-	-
CCOC(=O)C1(CCc2ccccc2)CCN(Cc2ccccn2)CC1	0	0	?	0	?	0
COc1cccc2sc(=NC(=O)c3ccc(S(=O)(=O)N4CCCCC4)cc3)n(C)c12	-	-	0	0	-	-
O=C(Cn1nnc(-c2ccccc2)n1)N/N=C/c1cc([N+](=O)[O-])ccc1O	0	0	4.11µM	5.8µM	0	0
COc1cccc(N=c2oc3ccccc3cc2-c2nc3ccccc3[nH]2)c1	0	?	23µM	23µM	?	?
Cc1cc(C)c(C#N)c(SCC(=O)Nc2ccccc2C(N)=O)n1	0	?	10µM	?	0	0
CCOC(=O)c1nnn(CC(=O)Nc2cc(F)ccc2F)c1C(=O)OCC	-73.2	0	0	0	0	0
CN1CCC(N(C)C(=S)NC(=O)c2cc(-c3cccc(Br)c3)nc3ccccc23)CC1	0	0	18µM	?	0	0
CCN(CC)c1cc(C)c2cc(NC(=O)c3ccc(OC)c(OC)c3)ccc2n1	-	-	23µM	21µM	-	-
COc1ccc(/C=N/Nc2snc(SC)c2C#N)cc1OC	0	?	?	16µM	?	0
Cc1ccc2c(c1)-n1c(nc3ccc(C)cc3c1=O)C(Cc1ccc(O)cc1)NC2=O (centres undefined)	-	0	-	-	-	-
Cc1ccccc1-c1noc(-c2nnn(-c3ccccc3C)c2N)n1	-	-	0	0	-	-
O=C(Cn1nc(Cl)nc1Cl)c1ccc(F)cc1	0	0	0	0	0	0
CCCn1c(SCC(=O)Nc2ccccc2-c2ccccc2)nnc1-c1ccoc1C	0	?	10µM	16µM	0	0
COC(=O)c1[nH]c2ccc(Br)cc2c1NC(=O)C(C)N1CCN(C2CCCCC2)CC1 (centres undefined)	-82	0	16µM	5.2µM	21µM	?
O=C(NC(c1ccc(Cl)cc1)c1cnccn1)C1CCN(Cc2cccc(C(F)(F)F)c2)CC1 (centres undefined)	-	-	8.2µM	12µM	?	?
